# Results reported in PubChem BioAssay AID485336 (The Scripps Research Institute Molecular Screening Center, 2010).
# Results with a measured potency or affinity are listed apart. Calls of active or inactive are those of the source.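 How the source made its calls: active means average inhibition at 10 µM of 40% or more; inactive means average inhibition at 10 µM below 40%.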
# Molecular target: Krueppel-like factor 5 (Homo sapiens) (UniProt Q13887)
# Experiment: reduction of KLF5 protein levels, late-stage follow-up, orthogonal assay for KLF5 inhibitor project, western blot, chemiluminescence, DLD-1 cells, titration (AID 485336)
# Settings: DLD-1 KLF5 protein level, 24 h; series mostly up to 20 µM
# Krueppel-like factor 5 (Homo sapiens), sequence (Q13887 whole entry, looked up): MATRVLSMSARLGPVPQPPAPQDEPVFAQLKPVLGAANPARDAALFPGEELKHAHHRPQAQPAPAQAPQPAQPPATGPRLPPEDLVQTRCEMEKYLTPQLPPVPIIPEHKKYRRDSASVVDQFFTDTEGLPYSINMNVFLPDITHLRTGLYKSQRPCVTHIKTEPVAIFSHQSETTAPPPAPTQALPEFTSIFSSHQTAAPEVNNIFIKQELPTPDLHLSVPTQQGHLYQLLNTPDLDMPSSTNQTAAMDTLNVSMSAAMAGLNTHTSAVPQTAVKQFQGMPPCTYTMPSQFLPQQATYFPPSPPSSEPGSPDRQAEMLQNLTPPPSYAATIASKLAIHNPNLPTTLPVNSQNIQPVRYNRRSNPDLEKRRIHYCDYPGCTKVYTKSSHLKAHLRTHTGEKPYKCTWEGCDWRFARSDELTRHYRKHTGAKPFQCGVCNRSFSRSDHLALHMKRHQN
row,SMILES,outcome
1,CCOC(=O)c1sc(NC(=O)c2cc3c(s2)CCC(C)C3)nc1C (stereo not given),inactive
2,Cc1ccc2nc(NC(=O)CCCc3nc4ccccc4s3)sc2c1,inactive
3,CCCc1ccc(-c2ccc(/C=C/C(=O)O)cc2)nc1,inactive
4,COC(=O)c1ccc2nc(Nc3nc4ccc(F)cc4s3)sc2c1,inactive
5,CCOC(=O)c1sc(NC(=O)c2ccc3ncsc3c2)nc1C,inactive
